# For part of these data: Results with a measured potency or affinity are listed apart. The source made the active and inactive calls.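 The calls were made as follows, unless noted: active = hit in primary screen, with calcium signal over 5 SD above buffer well mean in both duplicates; inactive = the rest.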
# Experiments:
# [1] = test system: TRPC4 beta (transient receptor potential cation channel C4), mouse; assay: activators of mouse TRPC4 channel, confirmation, cell-based, Fluo4 calcium, HEK293 TRPC4beta/mu-opioid, duplicates, 10 µM (AID 2426;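 active = fluorescence ratio normalized to control raised more than 50% in primary screen plus both repeat runs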;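 as to activation: percent rise of integrated ratio over buffer wells lacking compound which define 0%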); settings: Fluo4 calcium fluorescence, at 10 µM; stronger effect = higher value
# [2] = test system: transient receptor potential cation channel C4 beta (TRPC4), mouse; assay: activators of mouse TRPC4 channel, confirmation, cell-based, second round, Fluo4, HEK293 TRPC4beta/mu-opioid, 1 µM (AID 2461;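 active = primary screen active and over 50% activation in each of two duplicate runs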;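 as to activation: 0% = wells without test compound as baseline of integrated fluorescence ratio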); settings: Fluo4 calcium fluorescence, at 1 µM; stronger effect = higher value
# [3] = test system: TRPC4 (transient receptor potential cation channel C4 beta), mouse; assay: positive allosteric modulators of mouse TRPC4, confirmation, cell-based, second round, Fluo-4, HEK293 TRPC4beta/mu-opioid, 1 µM (AID 2554;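 active = primary screen hit whose fluorescence ratio, in both repeats, exceeds the weak agonist control mean by 3 SD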); settings: DAMGO EC20, Fluo-4 calcium flux, at 1 µM; stronger effect = higher value
# [4] = test system: TRPC4 beta (transient receptor potential cation channel C4), mouse; assay: positive allosteric modulators of mouse TRPC4, confirmation, cell-based, Fluo-4, HEK293 TRPC4beta/mu-opioid (AID 2555;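 active = primary screen hit whose calcium fluorescence ratio, in both repeats, exceeds the weak agonist control mean by 3 SD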); settings: DAMGO EC20, Fluo-4 calcium flux, at 10 µM; stronger effect = higher value
# [5] = molecular target: Short transient receptor potential channel 4 (Mus musculus) (UniProt Q9QUQ5); assay: inhibitors of mouse TRPC4 channel, confirmation, cell-based, Fluo4, HEK293 TRPC4beta/mu-opioid (AID 2636;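 active = calcium signal cut by more than 3 SD below the full-agonist control yet still positive, in both repeats and the earlier primary screen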); settings: DAMGO, Fluo4 calcium flux, at 10 µM; stronger effect = higher value
# Sequence of Short transient receptor potential channel 4 (Mus musculus) (Q9QUQ5 whole entry, looked up): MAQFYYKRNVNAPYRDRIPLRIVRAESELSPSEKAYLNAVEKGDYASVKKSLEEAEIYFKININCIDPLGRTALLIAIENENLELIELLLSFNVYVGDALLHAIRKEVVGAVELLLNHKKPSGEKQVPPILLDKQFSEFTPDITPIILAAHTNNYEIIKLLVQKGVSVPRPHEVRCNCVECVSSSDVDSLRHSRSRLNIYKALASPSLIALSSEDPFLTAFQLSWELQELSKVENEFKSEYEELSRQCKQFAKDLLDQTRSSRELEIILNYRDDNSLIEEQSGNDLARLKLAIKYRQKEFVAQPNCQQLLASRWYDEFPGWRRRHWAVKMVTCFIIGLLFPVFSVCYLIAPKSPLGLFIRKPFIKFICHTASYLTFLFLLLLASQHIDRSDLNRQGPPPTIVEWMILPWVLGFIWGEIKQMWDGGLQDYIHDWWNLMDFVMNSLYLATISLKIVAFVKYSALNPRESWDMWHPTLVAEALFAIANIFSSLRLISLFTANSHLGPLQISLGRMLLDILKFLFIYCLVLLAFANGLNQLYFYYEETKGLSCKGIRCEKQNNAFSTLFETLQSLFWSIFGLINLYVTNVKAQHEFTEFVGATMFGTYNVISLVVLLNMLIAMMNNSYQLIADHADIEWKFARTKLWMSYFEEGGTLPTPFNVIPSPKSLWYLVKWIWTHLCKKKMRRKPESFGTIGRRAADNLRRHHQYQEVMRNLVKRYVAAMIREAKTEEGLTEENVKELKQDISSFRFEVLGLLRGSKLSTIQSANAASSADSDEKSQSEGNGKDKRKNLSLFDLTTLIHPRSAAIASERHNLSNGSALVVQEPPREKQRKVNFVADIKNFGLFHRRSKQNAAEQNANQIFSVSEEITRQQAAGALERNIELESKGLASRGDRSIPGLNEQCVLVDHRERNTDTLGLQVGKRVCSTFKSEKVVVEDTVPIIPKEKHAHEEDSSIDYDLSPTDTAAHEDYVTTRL
# [6] = molecular target: Short transient receptor potential channel 4 (Mus musculus) (UniProt Q9QUQ5); assay: inhibitors of mouse TRPC4 channel, confirmation, cell-based, second round, Fluo4, HEK293 TRPC4beta/mu-opioid, 1 µM (AID 2637;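 active = calcium signal ratio cut to more than 3 SD under the fully stimulated control mean yet still positive, in both repeats and the primary screen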;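 as to inhibition: percent of integrated ratio relative to wells lacking test compound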); settings: Fluo4 calcium flux, DAMGO, at 1 µM; stronger effect = higher value
# [7] = molecular target: Short transient receptor potential channel 4 (Mus musculus) (UniProt Q9QUQ5); assay: TRPC4 positive allosteric modulators, dose response, cell-based, HEK293 TRPC4/mu-opioid, Fluo-4 calcium, EC20 DAMGO (AID 434941;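 active = earlier screen potentiator hit that boosts the TRPC4 ion channel at some dose, with a dose response; inactive = no potentiation, no dose response, or not a prior hit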;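 also: calcium entry triggered by an EC20 dose of DAMGO at the co-expressed mu-opioid receptor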)
# [8] = molecular target: Short transient receptor potential channel 6 (Mus musculus) (UniProt Q61143); assay: inhibition of mouse TRPC6 channel, confirmation, selectivity assay for TRPC4 inhibitor project, cell-based, HEK293, membrane potential dye, duplicate (AID 434948;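 active = active in primary screen and both duplicates, each dropping signal beyond three positive-control SD with fluorescence still positive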); settings: HEK293 TRPC6, membrane potential dye fluorescence, at 10 µM, stimulated with maximal-effect acetylcholine; stronger effect = higher value
# Sequence of Short transient receptor potential channel 6 (Mus musculus) (Q61143 whole entry, looked up): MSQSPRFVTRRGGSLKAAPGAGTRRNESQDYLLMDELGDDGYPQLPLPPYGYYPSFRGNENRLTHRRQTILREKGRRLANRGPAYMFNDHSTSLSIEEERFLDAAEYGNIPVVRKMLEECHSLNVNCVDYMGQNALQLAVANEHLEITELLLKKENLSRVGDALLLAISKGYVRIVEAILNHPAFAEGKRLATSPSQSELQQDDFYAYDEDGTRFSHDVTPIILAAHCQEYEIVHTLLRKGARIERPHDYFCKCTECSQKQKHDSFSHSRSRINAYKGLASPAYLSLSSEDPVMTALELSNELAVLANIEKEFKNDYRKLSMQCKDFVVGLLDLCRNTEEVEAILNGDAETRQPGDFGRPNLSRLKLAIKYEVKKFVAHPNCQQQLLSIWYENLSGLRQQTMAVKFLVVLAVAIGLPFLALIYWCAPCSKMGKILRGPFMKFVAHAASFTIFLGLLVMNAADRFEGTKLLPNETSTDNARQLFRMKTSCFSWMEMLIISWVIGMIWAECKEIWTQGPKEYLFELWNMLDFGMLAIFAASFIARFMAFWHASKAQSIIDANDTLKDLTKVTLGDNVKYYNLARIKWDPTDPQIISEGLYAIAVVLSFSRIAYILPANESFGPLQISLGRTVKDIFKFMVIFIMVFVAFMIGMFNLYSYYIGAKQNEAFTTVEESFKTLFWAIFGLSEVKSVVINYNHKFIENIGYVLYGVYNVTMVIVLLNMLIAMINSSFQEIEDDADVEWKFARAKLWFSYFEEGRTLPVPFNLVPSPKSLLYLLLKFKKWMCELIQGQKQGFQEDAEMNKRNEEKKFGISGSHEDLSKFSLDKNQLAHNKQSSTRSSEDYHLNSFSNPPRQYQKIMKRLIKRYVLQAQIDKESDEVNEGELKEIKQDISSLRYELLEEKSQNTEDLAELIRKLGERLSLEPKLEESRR
# [9] = molecular target: Short transient receptor potential channel 6 (Mus musculus) (UniProt Q61143); assay: activation of mouse TRPC6 channel, confirmation, selectivity assay for TRPC4 activator project, cell-based, HEK293, membrane potential dye, duplicate (AID 434950;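 active = membrane potential signal rise above negative control mean plus 3 SD in both duplicates, also active in the earlier TRPC4 screen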;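 as to activation: 0% = buffer only wells and 100% = acetylcholine maximal-effect wells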); settings: HEK293 TRPC6, membrane potential fluorescence, at 10 µM; stronger effect = higher value
# [10] = molecular target: Short transient receptor potential channel 6 (Mus musculus) (UniProt Q61143); assay: TRPC6 potentiation by TRPC4 potentiator hits, confirmation, selectivity assay for TRPC4 potentiator project, HEK293 cells, membrane potential dye, duplicate (AID 434952;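 active = compound raising the membrane signal above positive-control mean plus 3 SD in both repeats, and a primary screen hit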); settings: HEK293 TRPC6, membrane potential dye fluorescence, at 10 µM, maximal acetylcholine added after compound; stronger effect = higher value
# [11] = molecular target: Short transient receptor potential channel 4 (Mus musculus) (UniProt Q9QUQ5); assay: calcium flux activators in TRPC4/5HT1a cells, counter-screen for TRPC4 activator project, cell-based, second counter screen, HEK293 TRPC4/5HT1a, Fluo-4 (AID 434977;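 active = calcium signal rise above buffer-control mean plus 5 SD in both duplicates, and also a hit in the primary screen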;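 as to activation: plate controls were assay buffer for no effect and maximal serotonin response for full effect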); settings: Fluo-4 calcium flux, at 10 µM; stronger effect = higher value
# [12] = calcium flux inhibitors in TRPC4/5HT1a cells, confirmation, counter-screen for TRPC4 inhibitor project, cell-based, second counter screen, HEK293 TRPC4/5HT1a, Fluo-4 (AID 434978;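 active = primary screen active whose calcium signal fell more than 3 SD beyond the full-serotonin control mean in both duplicate plates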;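 as to outcome: serotonin given first at submaximal then at maximal dose after compound preincubation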); settings: Fluo-4 calcium flux, at 10 µM, serotonin added to trigger calcium flux; stronger effect = higher value
# [13] = test system: TRPC4 (mouse), co-expressed with 5HT1a in HEK293; assay: calcium flux potentiators in TRPC4/5HT1a cells, confirmation, counter-screen for TRPC4 potentiator project, cell-based, second counter screen, HEK293 TRPC4/5HT1a, Fluo-4 (AID 434979;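 active = signal rise over 3 SD above mean of control wells given weak agonist, in both repeats and first screen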); settings: Fluo-4 calcium flux, at 10 µM, serotonin added at its EC20 dose; stronger effect = higher value
# [14] = calcium flux activation in mu-opioid HEK293 cells, confirmation, counter-screen for TRPC4 activator project, cell-based, HEK293 mu-opioid receptor line (AID 449723); settings: Fluo-4 calcium fluorescence, at 10 µM; stronger effect = higher value;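 also: counter screen cells carry the mu-opioid receptor alone and lack TRPC4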
# [15] = calcium flux enhancement in mu-opioid HEK293 cells, confirmation, counter-screen for TRPC4 allosteric potentiator project, cell-based, HEK293 mu-opioid receptor line (AID 449724;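 active = calcium signal rise more than 3 SD above the low-dose agonist control mean, in both duplicate plates and the primary screen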); settings: Fluo-4 calcium flux, at 10 µM, compound added before EC20 DAMGO stimulus; stronger effect = higher value
smiles,measurement,setting,value
COc1ccc(CCN(C)CCN2C(=O)c3ccccc3C2=O)cc1OC,activation,[1],252% (active)
same,activation,[2],103% (active)
same,outcome,[3],inactive
same,outcome,[4],inactive
same,outcome,[5],inactive
same,inhibition,[6],43% (active)
same,outcome,[7],inactive
same,outcome,[8],inactive
same,outcome,[9],inactive
same,outcome,[10],inactive
same,activation,[11],96.5% (active)
same,inhibition,[12],1.2% (active)
same,outcome,[13],inactive
same,outcome,[14],inactive
same,outcome,[15],inactive
CC1CC(C)(C)N(C(=O)CN2C(=O)c3ccccc3C2=O)c2ccccc21 (stereo not given),activation,[1],149% (active)
same,outcome,[2],inactive
same,outcome,[3],inactive
same,outcome,[4],inactive
same,inhibition,[5],73% (active)
same,outcome,[6],inactive
same,outcome,[7],inactive
same,outcome,[8],inactive
same,activation,[9],51.5% (active)
same,outcome,[10],inactive
same,activation,[11],23.1% (active)
same,outcome,[12],inactive
same,outcome,[13],inactive
same,activation,[14],62.6% (active)
same,outcome,[15],inactive
CCCCC(c1nnnn1CC1CCCO1)N1CCN(Cc2ccccc2)CC1 (stereo not given),outcome,[1],inactive
same,outcome,[2],inactive
same,outcome,[3],inactive
same,outcome,[4],inactive
same,inhibition,[5],84% (active)
same,outcome,[6],inactive
same,outcome,[7],inactive
same,outcome,[8],inactive
same,activation,[9],64.5% (active)
same,outcome,[10],inactive
same,outcome,[11],inactive
same,outcome,[12],inactive
same,outcome,[13],inactive
same,outcome,[14],inactive
same,outcome,[15],inactive
O=C(NC(=S)NNC(=O)c1ccco1)c1ccc(Br)cc1,activation,[1],149% (active)
same,outcome,[2],inactive
same,outcome,[3],inactive
same,outcome,[4],inactive
same,outcome,[5],inactive
same,outcome,[6],inactive
same,outcome,[7],inactive
same,outcome,[8],inactive
same,activation,[9],32.5% (active)
same,outcome,[10],inactive
same,activation,[11],22.9% (active)
same,outcome,[12],inactive
same,outcome,[13],inactive
same,outcome,[14],inactive
same,outcome,[15],inactive
O=C(C[n+]1cc2ccccc2c2ccccc21)c1ccccc1,activation,[1],212% (active)
same,outcome,[2],inactive
same,outcome,[3],inactive
same,outcome,[4],inactive
same,inhibition,[5],94% (active)
same,outcome,[6],inactive
same,outcome,[7],inactive
same,inhibition,[8],29.5% (active)
same,outcome,[9],inactive
same,outcome,[10],inactive
same,activation,[11],27.6% (active)
same,inhibition,[12],33.5% (active)
same,outcome,[13],inactive
same,outcome,[14],inactive
same,outcome,[15],inactive
CN(C)C(CNC(=O)c1ccc(C(F)(F)F)cc1)c1ccco1 (stereo not given),activation,[1],55% (active)
same,outcome,[2],inactive
same,outcome,[3],inactive
same,outcome,[4],inactive
same,inhibition,[5],96% (active)
same,inhibition,[6],92% (active)
same,outcome,[7],inactive
same,outcome,[8],inactive
same,activation,[9],28.5% (active)
same,outcome,[10],inactive
same,outcome,[11],inactive
same,outcome,[12],inactive
same,outcome,[13],inactive
same,outcome,[14],inactive
same,outcome,[15],inactive
CCc1ccc(C(CNc2nc(C(F)(F)F)nc3ccccc23)N(C)C)cc1 (stereo not given),outcome,[1],inactive
same,outcome,[2],inactive
same,outcome,[3],inactive
same,outcome,[4],inactive
same,outcome,[5],inactive
same,outcome,[6],inactive
same,outcome,[7],inactive
same,outcome,[8],inactive
same,outcome,[9],inactive
same,outcome,[10],inactive
same,outcome,[11],inactive
same,outcome,[12],inactive
same,outcome,[13],inactive
same,outcome,[14],inactive
same,outcome,[15],inactive
